# Screens (PubChem)
# Hits are enriched below; roughly 1.1% of the tested compounds scored in any of these assays.
# HTR5A ag – HTR5A agonists in luminescence cell assay, primary screen, counter-screen for OPRM1-OPRD1 heterodimer agonist project, full-deck HTS; cell-based; activation, % at 9.3 µM; actives 0.61% (n = 340,000); AID 504692, 2011; in the data active = activation mostly above about 9.5%, no sharp cut-off; inactive = mostly below about 7.6%;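 also: 0% = cells with vehicle only and 100% = reference agonist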
# MOR-DOR inv ag – inverse agonists of MOR-DOR heterodimerization, primary screen, cell-based, luminescence; cell-based MOR-DOR heterodimer luminescence, inverse agonism; inhibition, % at 9.3 µM; Mu-type opioid receptor (Homo sapiens) + Delta-type opioid receptor (Homo sapiens), …; actives 0.21% (n = 340,000); in the data active = inhibition above about 22%, passing the limit was not always enough;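 also: 0% = cells with DMSO and 100% = wells without cells with DMSO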
# MOR-DOR ag – agonists of OPRM1-OPRD1 heterodimerization, primary screen, cell-based, luminescence. actives 0.3% (n = 340,000). activation, % at 9.3 µM. AID 504326, 2011. cells; in the data active = activation above about 18%;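 also: 0% = vehicle-treated cells and 100% = reference agonist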
# HTR5A inv ag – HTR5A inverse agonists in luminescence cell assay, primary screen, counter-screen for OPRM1-OPRD1 heterodimer inverse agonist project, full-deck HTS; actives 0.083% (n = 340,000); HTR5A cell line, inverse agonism; AID 504634, 2011; 5-hydroxytryptamine receptor 5A (Homo sapiens), P47898; inhibition, % at 9.3 µM; in the data active = inhibition mostly above about 23%, no sharp cut-off; inactive = mostly below about 18%;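 also: 0% = cells with DMSO and 100% = no-cell wells with DMSO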
# OPRM1-D1 inv cf – inverse agonists of MOR-DOR heterodimerization, confirmation, cell-based, luminescence; actives 20% (n = 580); cells expressing OPRM1/OPRD1 heterodimer; AID 504900, 2011; inhibition, % at 9.3 µM; shares compounds with MOR-DOR inv ag; in the data active = inhibition above about 32%;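 also: 0% = cells with DMSO and 100% = wells lacking cells with DMSO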
# HTR5A inv ctr2 – HTR5A inverse agonists, counter-screen for OPRM1-OPRD1 inverse agonist project, cell-based, luminescence; shares compounds with MOR-DOR inv ag; HTR5A-expressing cells, inverse agonism; inhibition, % at 9.3 µM; 580 tested, under 10 active; call rule not given here;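 also: 0% = cells with DMSO and 100% = no-cell wells with DMSO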
# Numbers without * were called inactive; i = inactive; x = not tested or not shown.
SMILES,HTR5A ag,MOR-DOR inv ag,MOR-DOR ag,HTR5A inv ag,OPRM1-D1 inv cf,HTR5A inv ctr2
COc1cccc([C@@H]2Oc3ccc(OC)cc3C(=O)[C@H]2O)c1,-3,35*,-6,4,19,9
CN1CCN(C(=O)c2ccc(CNS(=O)(=O)c3cccc(Cl)c3)cc2)CC1,2,13,-4,7,x,x
O=C1Nc2ccc(F)cc2C12Nc1ccccc1-c1nnc(SCc3ccccc3)nc1O2 (stereo not given),-6,79*,-14,16,70*,8
COc1ccc(C(=O)Nc2ccnn2C2CCN(C(C)CSC)CC2)cc1 (stereo not given),-2,16,-3,4,x,x
O=C(NC(=S)Nc1ccccc1O)c1cncc(Br)c1,-4,41*,-8,10,-99,-32
c1ccc(-c2ccc(-c3ccncn3)cc2)cc1,6,0,0,-30,x,x
O=C(COc1ccc(Cl)cc1)Nc1cc(NC(=O)COc2ccc(Cl)cc2)cc(C(=O)O)c1,7,11,-2,35,x,x
Cc1ccc(NC2(C#N)C(=O)Nc3ccccc32)cc1C (stereo not given),-5,56*,-12,14,-244,0
O=C(CCSc1ccc(Cl)cc1)NN=C1CCCCCC1,7,18,-3,-18,x,x
O=C1N/C(=C/c2cccn2-c2ccccc2)C(=O)N1Cc1ccc(F)cc1,1,-14,3,-5,x,x
O=C(C(=O)c1cccnc1)c1cccnc1,-3,36*,-7,13,i,2
CCn1c(N2CCN(C(=S)NCC(C)C)CC2)nc2ccccc21,6,-1,0,-10,x,x
CCCc1cc(=O)[nH]c(-n2[nH]c3c(c2=O)CCCC3)n1,-9,33*,-5,0,i,3
CCC(C)c1ccc(O)c(NC(=S)NC(=O)c2cccnc2)c1 (stereo not given),-7,47*,-9,19,i,-3
COc1ccccc1NC(=O)COC(=O)CN1C(=O)C(=O)c2ccccc21,1,57*,-8,10,8,6
CCOc1cc(N2CCOCC2)c(OCC)cc1NC(=O)COc1ncnc2ccccc12,-5,7,-2,-8,x,x
CCn1c(O)c(/C=N/N=C/c2ccc(OC)cc2)c2cc(C3=NNC(=O)CC3)ccc21,5,7,-1,14,x,x
CCCCC(=O)NC(=S)Nc1ccccc1C(=O)Nc1ccccc1,-2,30*,-6,10,8,2
CCn1c(=O)c(C(=O)Nc2ncccc2O)c(O)c2ccccc21,3,16,-3,-9,x,x
Oc1ccccc1C1=NCCNC(C(F)(F)C(F)F)=C1,-1,-10,2,6,x,x
Cc1c(N=C2C(=O)Nc3ccccc32)c(=O)n(-c2ccccc2)n1C,-6,52*,-10,18,42*,23
O=C1NC[C@@H](c2ccccc2)OC(=O)[C@@H](Cc2ccc(F)cc2)CC/C=C/C[C@@H]1CC(=O)N(CCO)Cc1ccccc1,-6,34*,-6,10,9,26
ON1C(c2ccccc2C(F)(F)F)N(O)[C@H]2CCCC[C@H]21 (stereo not given in full),0,41*,-7,0,13,-6
CCCc1c(C(=O)Nc2ccc(C(F)(F)F)cc2)cnn1-c1ccccc1,0,-26,5,-3,x,x
NS(=O)(=O)c1ccc(N=C2C(=O)Nc3ccccc32)cc1,-3,64*,-12,7,27,-7
CCS(=O)(=O)N1Cc2ccccc2CC1C(=O)Nc1cccc(OC)c1 (stereo not given),0,13,-3,0,x,x
FC(F)(F)c1cnc(NNC(=S)Nc2ccccc2Cl)c(Cl)c1,-9,43*,-8,29,44*,35
Cc1ccc(S(=O)(=O)N=Nc2c(O)[nH]c3ccccc23)cc1C,-2,47*,-9,25,-55,1
O=C(COC(=O)c1ccc(S(=O)(=O)C(F)F)cc1)NC(=O)NC1CCCCC1,-3,-16,3,8,x,x
